# High-throughput results from PubChem BioAssay.
# AMPAR-TARP mod: GluA2-stargazin AMPA receptor complex modulation | HEK293 GluA2+stargazin, membrane potential dye (FDSS), glutamate EC50; hits were called plate by plate, in both directions | AID 1259245 | O88602+P19491 | 40,000 compounds, 3.5% hits | calls only at 30 µM;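 active means any of four per-well response measures lying three or more SD from its plate-wide compound average, in either direction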
# GIRK2 act: Activates human GIRK2-containing potassium channels | P48051 | HEK293 GIRK2/NPY4 cells, thallium flux fluorescence | activation (% efficacy), % for hits at 75 µM | 34,000 tested, under 10 active | AID 1259324;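 active means primary screen hit, no activity in plain HEK293 cells, and in GIRK2-only cells above 5% efficacy rising with concentration; inactive means the rest, including fluorescent compounds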;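 further: efficacy is normalized control-subtracted fluorescence 15 s after thallium addition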
# An asterisk follows results filed as active; i = inactive; . = not tested or not shown; + = active, no number. The sample as a whole holds a higher share of hits than the screen did.
SMILES,AMPAR-TARP mod,GIRK2 act
COc1ccc(/C=C2\Oc3cc(OC(=O)N(C)C)ccc3C2=O)cc1OC,+,.
CN(C)CC#CCNS(=O)(=O)c1ccccc1F,i,.
O=C(Nc1ccc(Cl)cc1C(=O)c1ccccc1Cl)c1ccno1,i,.
COc1ccc(NC2(C#N)CCCCC2)cc1,+,i
O=C(Cc1ccc(Cl)cc1)N1CCCSCC1CN1CCOCC1 (stereo not given),.,i
COc1cccc(/C=C2\Oc3cc(OC(=O)N(C)C)ccc3C2=O)c1,i,.
O=C(Cc1cccs1)N1CCN(Cc2nc3ccccc3[nH]2)CC1,i,i
c1nc(N2CCNCC2)c2cn[nH]c2n1,+,i
O=C(Cc1cccs1)N1CCN(Cc2nc(-c3cccs3)cs2)CC1,i,i
